Bioassay records: PubChem, National Center for Advancing Translational Sciences (NCATS)
TRPV1 PAM – potentiators of human vanilloid receptor 1 (TRPV1); 320,000 tested, 0.02% active; potentiation, % at 8.33 µM; TRPV1-expressing cells, Fluo-8 calcium influx, capsaicin EC20 potentiation; in the data active = potentiation above about 80%; inconclusive = between about 30% and that limit; note: 0% is about no effect
Target sequence (Q8NER1 whole entry, looked up): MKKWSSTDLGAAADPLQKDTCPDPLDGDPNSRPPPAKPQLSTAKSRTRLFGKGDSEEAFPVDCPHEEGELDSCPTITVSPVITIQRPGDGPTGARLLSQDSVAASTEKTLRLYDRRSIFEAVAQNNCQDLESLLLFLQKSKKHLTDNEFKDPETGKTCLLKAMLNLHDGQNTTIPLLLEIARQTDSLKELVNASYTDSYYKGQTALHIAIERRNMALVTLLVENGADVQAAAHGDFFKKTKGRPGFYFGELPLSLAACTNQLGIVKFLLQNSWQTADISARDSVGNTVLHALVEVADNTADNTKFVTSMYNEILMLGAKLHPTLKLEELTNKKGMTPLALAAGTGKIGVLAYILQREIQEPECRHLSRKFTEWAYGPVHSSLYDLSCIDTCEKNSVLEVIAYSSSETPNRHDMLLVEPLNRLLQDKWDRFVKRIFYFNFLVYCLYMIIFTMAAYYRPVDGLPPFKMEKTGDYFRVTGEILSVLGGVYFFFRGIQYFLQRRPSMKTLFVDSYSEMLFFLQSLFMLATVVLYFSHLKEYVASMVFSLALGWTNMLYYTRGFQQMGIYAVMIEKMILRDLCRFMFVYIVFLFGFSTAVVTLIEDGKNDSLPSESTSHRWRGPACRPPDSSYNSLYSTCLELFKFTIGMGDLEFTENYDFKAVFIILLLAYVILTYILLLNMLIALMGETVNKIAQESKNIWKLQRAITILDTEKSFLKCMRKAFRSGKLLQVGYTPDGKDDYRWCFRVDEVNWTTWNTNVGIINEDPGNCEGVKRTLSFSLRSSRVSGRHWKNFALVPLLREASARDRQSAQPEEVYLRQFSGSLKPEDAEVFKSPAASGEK
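Cells expressing TRPV1 were dye-loaded with Fluo-8 and read kinetically: 10 s baseline, 3 min after compound (agonist portion), then 2 min after EC20 capsaicin (allosteric enhancer portion). Calcium-bound dye fluorescence at 480/520 nm.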
D1 antag – human D1 dopamine receptor antagonism | P21728 | HEK293 TREx D1 cells, calcium flux, dopamine EC80; active compounds read low | activity change, negative = inhibition, % at 10 µM | 360,000 tested, 3.2% active; in the data active = activity change below about -30%; note: % is set by controls: 0 for no effect and ±100 for the full control effect
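Compound effects on dopamine-evoked calcium signalling were measured in tetracycline-induced HEK293 Trex D1 cells. Dopamine at EC80 followed a 180 s compound pre-read, and fluorescence was tracked kinetically for 180 s more.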
TRPV1 ag – agonists of human vanilloid receptor 1 (TRPV1) | 320,000 tested, 0.19% active | activation, % at 8.33 µM | TRPV1-expressing cells, Fluo-8 calcium influx, agonist mode | Q8NER1; in the data active = activation above about 80%; inconclusive = between about 30% and that limit; note: 0% is about no effect
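Cells expressing TRPV1 were dye-loaded with Fluo-8 and read kinetically: 10 s baseline, 3 min after compound (agonist portion), then 2 min after EC20 capsaicin (allosteric enhancer portion). Calcium-bound dye fluorescence at 480/520 nm.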
D1 potentiator – potentiators of human D1 dopamine receptor; potentiation, % at 10 µM; 360,000 tested, 0.036% active; HEK293 TREx D1 cells, calcium flux, dopamine EC20 potentiation; AID 504651; P21728; in the data active = potentiation above about 30%; note: 0% is about no effect
D1 ag – agonists of human D1 dopamine receptor; activation, % at 2 µM; HEK293 T-REx D1 cells, calcium flux, agonist mode; AID 504660; P21728; 360,000 tested, 1% active; in the data active = activation above about 30%; note: 0% is about no effect
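Tetracycline-induced HEK293 TREx D1 cells, force-coupled to calcium signalling, were dye-loaded with a no-wash calcium kit. Compound was pin-added after a 10 s baseline. Fluorescence was read kinetically at 1 cycle/s for 180 s, with calcium rises flagged as agonism.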
Numbers without * were called inactive; i = inactive; ? = inconclusive; . = no result shown. This is a sample that favours compounds with a hit; in the whole collection about 4.2% have one here.

SMILES | TRPV1 PAM | D1 antag | TRPV1 ag | D1 potentiator | D1 ag
O=C(Nc1ccc(Cl)c(C(F)(F)F)c1)c1cc2nc(-c3ccc4c(c3)OCO4)cc(C(F)(F)F)n2n1 | . | -12 | . | -4 | 0
CCN(CCCNC(=O)c1cc2c(=O)n(C)c3ccccc3c2s1)c1ccccc1 | . | 3 | . | -1 | 1
CC(C)N(C(=O)CSc1cn(CC(=O)N2CCCCCC2)c2ccccc12)C(C)C | . | -18 | . | -6 | 3
Cc1csc(CN(C)C(=O)C2CCC(=O)N(CCCc3ccccc3)C2)n1 (stereo not given) | -18 | -43* | -1 | 0 | 6
COC(=O)c1ccc(COc2ccccc2/C=N/NS(=O)(=O)c2ccccc2)cc1 | 13 | -51* | -1 | -8 | 2
O=C(NC(=S)NCc1nc2ccccc2[nH]1)c1ccc(F)cc1 | -8 | -68* | 0 | -6 | -1
Cc1ccc(N2C(=O)CSC23C(=O)N(CC(=O)NC2CCCCC2)c2ccccc23)cc1 (stereo not given) | . | 0 | . | 1 | 1
COC(=O)c1ccc(CSc2nnc(SCc3ccc(C(=O)OC)o3)s2)o1 | -3 | 3 | -1 | -8 | 1
Cn1cccc1/C=C1\CCC/C(=C\c2cccn2C)C1=O | -10 | -32* | ? | 5 | 139*
CC(OC(=O)Cc1c[nH]c2ccccc12)C(=O)NC1CCCCC1C (stereo not given) | -11 | -31* | 19 | -4 | 4
CCC(C)n1c(=O)c2sccc2n2c(CCCC(=O)NCc3ccccc3Cl)nnc12 (stereo not given) | . | 12 | . | -4 | 2
Cc1cc(C)nc(SCCCNCc2ccc(Br)cc2)n1 | 5 | -28 | 3 | -4 | 36*
COc1cc(O)c(C(CCN2CCN(c3ccccc3)CC2)c2ccc3c(c2)OCO3)c(OC)c1 (stereo not given) | 7 | -76* | 0 | -13 | 1
O=C(CNC(=O)c1ccccc1)N[C@H](C(=O)Nc1cc(C(F)(F)F)ccc1Cl)c1ccccc1 | . | 7 | . | -2 | 4
CCc1cc(OCCN(C)C)ccc1Cl | 9 | -6 | 0 | -1 | 3
O=C(NC1CCCc2c1cnn2-c1ccc(F)cc1F)c1csnn1 (stereo not given) | -15 | -31* | 10 | -2 | 2
Cc1cc2c(c(=O)o1)C1O[C@](c3ccsc3)(Cc3ccccc31)O2 | i | -9 | i | 2 | 1
COc1cccc(N2CCN(C(=O)c3ccc(Cn4c(=O)[nH]c5cc(OC)c(OC)cc5c4=O)cc3)CC2)c1 | . | -4 | . | 1 | -2
Cc1ccc(Nc2c(-c3ccc(N4CCOCC4)cc3)nc3c(C)cccn23)cc1 | . | -32* | . | -1 | 3
N#C/C(C(=O)Nc1ccc(Cl)cc1)=C(/S)Nc1ccccc1 | -11 | 1 | 0 | -4 | 25
COc1ccccc1NC(=O)/C(=C\c1cccnc1)NC(=O)c1ccc(C)cc1 | 16 | -32* | -1 | 3 | 2
Cc1cccc(C(=O)N2CCc3cc(CNS(=O)(=O)c4ccc(F)c(Cl)c4)ccc32)c1 | . | 20 | . | 3 | 6
O=C(NCCSCc1ccc(Cl)cc1Cl)c1ccc(CN2CCOCC2)cc1 | -10 | -31* | ? | -3 | 14
COc1cc(Cl)ccc1OCc1cc(C(=O)N2C[C@]3(C)C[C@H]2CC(C)(C)C3)no1 | -14 | 16 | 29 | 8 | 38*
CCn1c(=O)c2cc(C(=O)N3CCN(c4cccc(OC)c4)CC3)sc2c2ccccc21 | . | 8 | . | -3 | 2
SMILES | TRPV1 PAM | D1 antag | TRPV1 ag | D1 potentiator | D1 ag
Cc1ccccc1NC1=C(Cl)C(=O)OC1OC(=O)c1ccccc1C (stereo not given) | 30 | -22 | -4 | -1 | 1
CC(=O)N1c2ccc(S(=O)(=O)NCCC(=O)NC3CCCC(C)C3C)cc2CC1C (stereo not given) | 5 | -39* | -5 | -6 | 14
O=C1C2=C(C(=O)c3ccccc31)C1O[C@](c3ccsc3)(Cc3ccccc31)O2 | i | 3 | i | -7 | 1
COc1ccc(Cn2c(=O)n(-c3ccc(F)c(Cl)c3)c(=O)c3c2c2cc(OC)ccc2n3C)cc1 | . | 5 | . | -2 | 2
COC(=O)C(/C=N/OCc1ccc([N+](=O)[O-])cc1)NC(=O)c1cccc(Cl)c1 (stereo not given) | -15 | -5 | 15 | -10 | 41*
Cc1cccc(CSCc2ccc(C(=O)NCCc3ccccc3)o2)c1 | . | -79* | . | -2 | 11
Cc1ccc(S(=O)(=O)CCC(=O)N(C)C2CCCCC2)cc1 | -17 | -42* | 21 | -3 | 0
O=C(NCCc1ccc(Cl)cc1)c1ccc(CSCc2ccccc2Cl)o1 | . | -20 | . | -2 | 31*
COCCCNCCOCCOc1ccc(Cl)cc1C(C)(C)C | 2 | 14 | 5 | -7 | 38*
CCOc1ccc(CCNC(=O)c2ccc(CSCc3ccccc3C)o2)cc1OCC | . | -22 | . | -3 | 36*
CCC1(CC)NC(=S)N(Nc2ccccc2)C1=O | -10 | -33* | 13 | -9 | 0
COc1ccc(CCN2CC(C(=O)OCC(=O)N(C)Cc3ccccc3)CC2=O)cc1OC (stereo not given) | -13 | -35* | 1 | -8 | 2
O=C(NCc1ccco1)c1ccccc1NS(=O)(=O)c1ccc(Cl)s1 | 7 | . | 3 | -1 | 21
NS(=O)(=O)c1ccc(Nc2nc(-c3ccc(O)cc3)cs2)cc1 | 1 | -13 | 0 | -2 | 2
Clc1ccc(-c2nnn3c2nc(NC2CCCCC2)c2ccccc23)cc1 | . | -2 | . | 3 | 16
Cc1ccccc1-c1nnn(CC(=O)Nc2sc3c(c2C#N)CCC(C(C)(C)C)C3)n1 (stereo not given) | . | 17 | . | -4 | -1
Cc1ccc(CC(=O)N2CCN(c3ccc([N+](=O)[O-])cc3)CC2)cc1 | -12 | -42* | ? | -8 | 10
O=C(Nc1ccc(Cc2ccncc2)cc1)c1ccc(N2CCOCC2)c([N+](=O)[O-])c1 | -4 | -44* | ? | 2 | 12
N#Cc1cc2nc(O)c(O)nc2cc1[N+](=O)[O-] | -1 | 0 | 1 | -1 | 0
CN(C)S(=O)(=O)Oc1ccsc1C(=O)Nc1cccc(Cl)c1 | -3 | -42* | 6 | -2 | 0
Cc1cccc(OCC(=O)Nc2ccc3c(c2)nc(CCNC(=O)c2ccco2)n3C)c1 | . | -18 | . | -3 | -1
COc1ccc(-c2noc(=O)n2Cc2ccccc2F)cc1 | -1 | -30* | 2 | -5 | 4
O=C(NCc1ccccc1)[C@@H]1C[C@H]1[C@@H](NP(=O)(c1ccccc1)c1ccccc1)c1ccccc1 | -2 | 19 | 91* | 1 | 1
CCN(CCCC(=O)c1ccc(F)cc1)CCc1ccccc1 | -9 | -36* | 21 | -5 | 16
CCCCn1c(=O)c2oc3ccccc3c2n(Cc2ccccc2C)c1=O | . | 5 | . | 3 | -1
O=C(c1ccccc1)N1CCN(C(=O)c2ccc3c(c2)OCCO3)CC1 | 0 | -39* | -1 | -3 | 1
